# High-throughput results from PubChem BioAssay.
# Hits are enriched below; roughly 3.5% of the tested compounds scored in any of these assays.
# TEAD-YAP inh: TEAD-YAP interaction inhibition, primary screen, TEAD-YAP interaction inhibitor project, luminescence, HEK-TIYL cells | TEAD-Gal4/YAP UAS-luciferase luminescence | inhibition, % at 9.12 µM | actives 1.4% (n = 640,000) | AID 1259422, 2018; in the data active = inhibition above about 32%;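 also: 0% = median of test compound wells and 100% = reference inhibitor wells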
# MITF inh: MITF inhibitors, primary screen, biochemical, AlphaScreen, human | Microphthalmia-associated transcription factor (Homo sapiens), O75030 | AlphaScreen MITF homodimerization, bead proximity signal | inhibition, % at 2.6 µM | actives 0.91% (n = 650,000); in the data active = inhibition above about 50%;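 also: 0% = vehicle wells with protein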
# FBW7 activator: FBW7 E3 ligase activators, primary screen, biochemical, AlphaScreen, human | actives 0.13% (n = 650,000) | normalized activity (activation), % at 26.1 µM | AID 1259310, 2017 | F-box/WD repeat-containing protein 7 (Homo sapiens), Q969H0 | AlphaScreen FBW7–phospho-cyclin E peptide binding, activator screen; in the data active = normalized activity above about 1.9%;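 also: purified mutant Fbw7 with reduced substrate affinity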
# GPR151 activ: activators of human GPR151, primary screen, cell-based, PathHunter beta-arrestin, luminescence. G-protein coupled receptor 151 (Homo sapiens), Q8TDV0. PathHunter beta-arrestin GPR151 cells. activation, % at 11.2 µM. actives 1% (n = 650,000). AID 1508602, 2020; in the data active = activation above about 4.9%;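 also: 0% = median of compound wells and 100% = cells with positive control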
# Target sequence (Q8TDV0 whole entry, looked up): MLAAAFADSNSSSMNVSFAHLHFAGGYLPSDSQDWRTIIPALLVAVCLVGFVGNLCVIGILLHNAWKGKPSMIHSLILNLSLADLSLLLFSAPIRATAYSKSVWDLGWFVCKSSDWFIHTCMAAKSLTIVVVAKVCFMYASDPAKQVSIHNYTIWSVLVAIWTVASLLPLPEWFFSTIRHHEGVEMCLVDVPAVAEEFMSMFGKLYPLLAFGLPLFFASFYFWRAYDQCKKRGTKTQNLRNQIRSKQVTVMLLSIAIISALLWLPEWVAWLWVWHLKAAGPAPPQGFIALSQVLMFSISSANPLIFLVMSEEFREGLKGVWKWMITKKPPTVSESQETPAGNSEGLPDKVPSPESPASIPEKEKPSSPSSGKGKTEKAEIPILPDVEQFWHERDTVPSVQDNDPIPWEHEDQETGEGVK
# An asterisk follows results filed as active; ! = not active in a repeat.
SMILES,TEAD-YAP inh,MITF inh,FBW7 activator,GPR151 activ
Cc1ccc(C2CC(C(F)(F)F)n3nc(C(=O)Nc4cccnc4Cl)cc3N2)cc1 (stereo unspecified),-6,-14,0,-1
COc1cc(NC(=O)c2cccc(N3CCCC3CO)n2)cc(OC)c1OC (stereo unspecified),35*,-1,0,0
O=C(Nc1c2c(nn1-c1ccc(F)cc1)CS(=O)(=O)C2)c1ccc(C(=O)c2ccccc2)cc1,5,6,1,-1
CC1(C)CC(N2NC(=O)C(Cc3ccccc3)C2=O)CCS1 (stereo unspecified),5,3,0,0
Cc1ccc(C(=O)/C=C/Nc2ccc(O)cc2C)cc1,40*,11,0,-1
CCOC(=O)N1CCN(C(=O)C2CCN(c3nc4ccc(CC)cc4s3)CC2)CC1,11,-7,1,0
Fc1cc(-c2nc(Nc3ccc(Cn4ccnc4)cc3)ncc2F)cc(N2CCOCC2)c1,89*,4,0,0
CCC(C)(C)NC(=O)C(c1ccncc1)N(C(=O)c1csnn1)c1ccc(Cl)cc1 (stereo unspecified),-7,11,0,2
OCc1ccccc1-c1cnn2c(N3CCOCC3)ccnc12,94*,12,0,-4
COC(=O)CSc1nnc(-c2cccc([N+](=O)[O-])c2)n1C,-11,-6,0,1
Oc1ccc(CCNc2nc(-c3ccc(N4CCOCC4)nc3)nc3c2ncn3-c2ccccc2)cc1,41*,12,1,3
Cc1ccc(-c2c[n+]3c(n2-c2ccccc2)SCC3)cc1,56*,-12,0,1
CCCc1ccc(-c2ccc(OC(=O)C3CCCCC3)cc2)nc1,73*,0,0,-2
CC(=O)NC(c1ccco1)c1cc([N+](=O)[O-])c2cccnc2c1O (stereo unspecified),-2,55*,0,-1
O=C1C2=C(NC(=S)NC2c2ccc([N+](=O)[O-])cc2)c2ccccc21 (stereo unspecified),10,16,1,-1
OCCCNc1cc(-c2ccccn2)nc(-c2ccccn2)n1,3,115*,-1,4
O=C1N[C@@H](COCc2ccccc2)C(=O)N2C[C@@H](NCc3ccc(Cl)s3)C[C@@H]12,16,7,0,-1
Cc1ccc(S(=O)(=O)N2N=C3CCCCC3C2(O)C(F)(F)F)cc1 (stereo unspecified),-9,4,0,0
Cc1ncn(-c2ccc(Nc3ncc4cccc(-c5cccnc5)c4n3)cc2)n1,46*,15,1,0
O=C1OC(c2ccc(Br)cc2)=N/C1=C\c1ccccc1Br,-6,-9,0,-1
COCCn1nnnc1C(c1ccc(OC)cc1)N1CCN(C2CCCC2)CC1 (stereo unspecified),2,-1,0,-1
Brc1ccc2nc(-c3ccccc3)c(-c3ccccc3)nc2c1,2,-3,0,0
Cc1cc(C)c(S(=O)(=O)N2CC(=O)Nc3ccccc32)c(C)c1,55*,10,0,-1
COc1ccc(CCNc2cc(C)nc(Nc3cccnc3)n2)cc1,2,6,0,1
Cc1ccccc1Nc1nc(Cl)nc(Nc2ccccc2C)n1,45*,5,0,1
SMILES,TEAD-YAP inh,MITF inh,FBW7 activator,GPR151 activ
Cc1cc(C)c(C#N)c(SCC(=O)Nc2nccs2)n1,-54,-3,0,-1
O=C(COc1ccccc1Cl)Nc1cc([N+](=O)[O-])ccc1O,69*,-24,0,0
O=C(CN1CCN(S(=O)(=O)c2ccc(Cl)cc2)CC1)c1ccc(O)c(O)c1,-3,82*,0,-1
Cc1csc(-c2cnc3ccc(NCCCO)nn23)c1,34*,16,0,1
CCOC(=O)C1CCCN(c2nc3c(C)cc(C)cc3s2)C1 (stereo unspecified),0,12,0,-1
Cc1nc(N)sc1N=Nc1cc(C(=O)O)cc(C(=O)O)c1,-2,52*,0,2
COc1cc(CN2CCN(CC3CC=CCC3)CC2)cc(OC)c1O (stereo unspecified),-2,4,0,2
COC(=O)C(O)(c1ccc(NC(=O)Nc2ccccc2)cc1)C(F)(F)F (stereo unspecified),-19,10,0,-2
Cc1ccc(-c2[nH]ncc2CN(C)Cc2c(C)n[nH]c2C)cc1C,7,1,0,-2
CC(=O)c1cccc(-c2nc(NCCN3CCOCC3)c3ncn(-c4ccsc4)c3n2)c1,59*,10,0,3
COc1cc(Nc2nc(Nc3ccc(C(F)(F)F)cc3)nc3c2ncn3-c2ccsc2)cc(OC)c1OC,7,17,0,0
Cc1ccc(-c2ncn(-c3ccc(Nc4ncc5cccc(-c6ccc(C)nc6)c5n4)cc3)n2)cn1,7,6,2.3*,2
O=C(Nc1ccc(S(=O)(=O)NCc2cccnc2)cc1)c1ccccc1Cl,28,3,0,1
O=C(NC12CC3CC(CC(C3)C1)C2)N1CCc2ccccc2C1,-2,6,0,-3
Cc1ncn(-c2ccc(Nc3ncc4cccc(-c5cccc6c5ccn6C)c4n3)cc2)n1,5,-15,0,0
CCOc1cccc2c1NC(c1ccc(C(=O)O)cc1)C1CC=CC21 (stereo unspecified),-8,59*,-2,0
O=C(Nc1ccc2c(c1)CCCN2C(=O)c1cccs1)NC(c1ccccc1)c1ccccc1,45*,-1,0,0
Cc1cnc(Nc2ccncn2)nc1NC1CCN(Cc2ccccc2)CC1,24,-12,0,-3
CCOc1ccccc1NC(=O)Cn1nc(C2CC2)cc1C(=O)N1CCCC1,5,-3,0,-1
COc1ccccc1N1CCN(Cc2cc3c(cc2[N+](=O)[O-])OCO3)CC1,-3,-9,0,2
CCOC(=O)c1c(NC(=O)COc2c(C)ccc(C)c2C)sc(C)c1C,-6,-2,0,-1
O=C(NCC(c1cccs1)N1CCOCC1)c1ccc([N+](=O)[O-])o1 (stereo unspecified),55*,3,0,1
O=C(NCc1nc(NCCCc2ccccc2)c2ccccc2n1)c1ccoc1,8,-1,0,-1
COc1ccc(NC(=O)c2cc3cc(OC)ccc3oc2=Nc2ccc(C(=O)O)cc2)c(OC)c1,-9,10,0,0
O=C(O)c1ccc2c(c1)NC(=O)c1ccccc1S2(=O)=O,-4,-2,1.9*,-2
SMILES,TEAD-YAP inh,MITF inh,FBW7 activator,GPR151 activ
O=C(Nc1cccc(-c2nc3ccc(NC(=O)c4cccnc4)cc3o2)c1)c1cccnc1,41*,5,0,2
NC(=O)CSc1nnc(-c2cccnc2)n1-c1cccc(C(F)(F)F)c1,10,5,0,-1
CCN(CC)c1cc(-c2ccccc2F)nc(-c2ccccn2)n1,50*,8,0,1
CCCc1cn(S(=O)(=O)c2ccc(OC)cc2OC)nc1N,-10,23,0,0
O=C(CN1CCOCC1)N/N=C/c1cn(Cc2ccccc2Cl)c2ccccc12,16,11,0,0
CCc1ccccc1-n1c(C)cc(/C=C2/C(=N)N3C=CSC3=NC2=O)c1C,62*,9,0,-1
COc1ccc(OC)c(NC(=O)c2c(Cl)nc(Cl)c(Cl)c2Cl)c1,64*,-5,0,-1
COC(=O)C1=C(C)NC2=C(C(=O)CC(c3ccc(OC)cc3)C2)C1c1ccc(OC)c(Br)c1 (stereo unspecified),7,-15,0,0
